Source: PubChem BioAssay
A selection: hits, their analogues and other compounds. The true share with any hit is near 5.5%.
MBNL1 CUG block – blocks human MBNL1 binding to CUG repeat RNA. Q9NR56. TR-FRET MBNL1-His/biotin-(CUG)12 binding, 665/545 ratio. Potency, µM (highest dose often 57.5 µM), for inactives: at the top dose activity change, negative = inhibition, actives largely listed as inhibitors. 280,000 tested, 0.036% active; active means well fitted inhibition curve with a large enough effect in the signal ratio, with a control signal flat, not every such curve was filed as active; inconclusive means small, poorly fitted or top-dose-only effect, or effect the other way, or a change in a side signal; inactive means no such curve, though single readings can be large or run the other way; the % refers to the signal ratio; further: potency means the concentration at half of the fitted maximal effect; on the % scale 0 is the no-effect control and ±100 the full control effect
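TR-FRET readout: Ex 340 nm, 665/545 nm emission ratio, normalized to buffer-only (basal) and MBNL1-(CUG)12 controls. Complex of MBNL1-His with Biotin-(CUG)12, compounds 92 nM–58 uM, incubated 60 min at room temperature.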
CBFb RUNX1 block – blocks binding between human CBF-beta and RUNX1 | Q01196+Q13951 | AlphaScreen CBFb-His/RUNX1-biotin binding, biochemical | Potency, µM (highest dose often 59.8 µM), for the others: at the highest dose activity, negative = inhibition, actives largely listed as inhibitors | 230,000 tested, under 10 active; further: % of control where 0% means no effect
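His-tagged CBF-beta and biotinylated RUNX1 (30 nM each) were premixed 20 min at room temperature, exposed to compound for 15 min, then given nickel-chelate and streptavidin AlphaScreen beads (50 ng each). After 90 min, AlphaScreen signal was read.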
VP16 counter – counter-screen for ROR gamma inhibitors: Gal4-VP16 reporter; Drosophila S2 Gal4-VP16 UAS-luciferase, luminescence, 20 h; Potency, µM (doses to about 53.6 µM), inactives show at the top dose activity, negative = inhibition, usual class: inhibitors; 310,000 tested, 3.5% active; AID 2546;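 further: Gal4-VP16 expression switched on by copper sulfate through the metallothionein promoter; potency means the concentration at half of the fitted maximal effect; on the % scale 0 is the no-effect control and ±100 the full control effect; nearly all actives have a fitted effect of over 50% in size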
Six1-Eya2 inh – Six1/Eya2 interaction inhibition. Q15475+O00167. AlphaScreen GST-Six1/His-Eya2 binding, biochemical; active compounds read low. activity change, % (test concentration not listed). 360,000 tested, 0.56% active. AID 651725; in the data active means activity change below about -65%; inconclusive means mostly about -30% to -63%; further: on the % scale 0 is the no-effect control and ±100 the full control effect
Target sequence (O00167 whole entry, looked up): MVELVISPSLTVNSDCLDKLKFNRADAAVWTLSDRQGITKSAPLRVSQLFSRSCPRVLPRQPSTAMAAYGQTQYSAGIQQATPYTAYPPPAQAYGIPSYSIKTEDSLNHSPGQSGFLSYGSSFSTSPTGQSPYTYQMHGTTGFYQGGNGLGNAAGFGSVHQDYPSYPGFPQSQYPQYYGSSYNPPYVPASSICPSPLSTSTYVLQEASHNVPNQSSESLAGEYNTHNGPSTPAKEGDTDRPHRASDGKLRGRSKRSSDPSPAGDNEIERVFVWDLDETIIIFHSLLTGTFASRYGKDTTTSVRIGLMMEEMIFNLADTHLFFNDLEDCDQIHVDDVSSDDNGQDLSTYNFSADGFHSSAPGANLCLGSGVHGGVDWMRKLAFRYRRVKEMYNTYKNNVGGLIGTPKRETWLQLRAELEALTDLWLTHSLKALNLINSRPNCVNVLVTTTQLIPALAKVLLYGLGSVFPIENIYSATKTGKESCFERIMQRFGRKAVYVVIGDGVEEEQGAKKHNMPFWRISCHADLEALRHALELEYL
Target sequence (Q15475 whole entry, looked up): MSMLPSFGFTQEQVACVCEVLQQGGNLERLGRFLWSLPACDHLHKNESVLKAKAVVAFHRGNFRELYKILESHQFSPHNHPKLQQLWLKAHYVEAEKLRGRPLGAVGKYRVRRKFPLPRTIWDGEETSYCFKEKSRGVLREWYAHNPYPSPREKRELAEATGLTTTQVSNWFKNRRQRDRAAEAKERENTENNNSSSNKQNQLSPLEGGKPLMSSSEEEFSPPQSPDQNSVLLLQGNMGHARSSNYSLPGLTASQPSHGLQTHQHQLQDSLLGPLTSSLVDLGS
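Six1/Eya2 binding was read as AlphaScreen signal after compounds were pinned into GST-Six1 plus His-tagged Eya2 (5X stock 250/500 nM) in pH 8.0 Tris/NaCl/TCEP buffer, beads added, then incubated 1 h, 37 C, dark.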
RORg inh – blocks mouse ROR gamma transcriptional activity; Potency, µM (top dose mostly 53.6 µM), without a hit: at the top dose activity change, negative = inhibition, usual class: inhibitors; Drosophila S2 Gal4-RORgamma UAS-luciferase reporter, 20 h; 310,000 tested, 5.4% active; further: potency means the concentration at half of the fitted maximal effect; on the % scale 0 is the no-effect control and ±100 the full control effect; nearly all actives have a fitted effect of over 60% in size
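Drosophila S2 cells stably expressing Gal4-DBD/mouse RORγ fusion under metallothionein promoter plus UAS-luciferase; compound 1 h, then 700 uM CuSO4 induction for 20 h at ambient temperature; inhibition read as reduced luminescence.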
CtBP-E1A blk – inhibitors of CtBP/E1A interaction; AlphaScreen GST-E1A/His-CtBP binding, 1536-well; active compounds read low; activity change, % (test concentration not listed); 340,000 tested, 0.49% active; AID 651724; in the data active means activity change below about -65%; inconclusive means mostly about -30% to -63%; further: on the % scale 0 is the no-effect control and ±100 the full control effect
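Steps: dispense buffer (Tris pH 8.0, NaCl 300 mM, TCEP 1 mM, BSA, Tween 20); add 5X protein mix (GST-E1A, His-CtBP, 125 nM each); pin 23 nL compound; 2 h at 37 °C, dark; add 5X beads (50 ug/mL); 1 h; read.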
* hit, by the source's call; u = inconclusive; x = no result given; [ ] = another dose, or the depositor's remark. Unless noted, the call rests on the fitted dose curve; in most records, active means well fitted curve in the direction sought with a large enough effect; inconclusive means small, poorly fitted or top-dose-only effect, or another doubt; inactive means no such curve, though single readings can be large; an effect the other way counts as inactive or inconclusive.

SMILES	MBNL1 CUG block	CBFb RUNX1 block	VP16 counter	Six1-Eya2 inh	RORg inh	CtBP-E1A blk
CC(=O)N1CCN(C(=S)NC(=O)c2c(-c3ccccc3Cl)noc2C)CC1	-8%	-1%	5µM*	3	1.6µM*	4
CCNc1nc(-c2ccc(OC(F)F)cc2)c(C)s1	0%	-13%	-56%	-14	11µM*	-1
NC(=S)N/N=C/c1ccc(-c2cc(Cl)c(Cl)cc2Cl)o1	8%	-13%	1.1µM*	-2	0.56µM*	-2
CCc1nc2ccc(C(=O)N(CC)CCN(C)C)cn2c1N(C)Cc1cccs1	x	x	x	3	x	-11
Cc1csc(NC(=O)c2ccccc2O)n1	-10%	8%	2%	2	-27%	-4
Cc1ccc(S(=O)(=O)NCc2ccccc2)cc1C(=O)NC(C)c1ccc(S(N)(=O)=O)cc1 (configuration not stated)	x	x	x	7	x	1
O=S(=O)(/N=C(/Nc1cccc2ccccc12)c1ccccc1)c1ccc(F)cc1	5%	x	13%	-8	2%	x
Cc1ccc(C(=O)CN2/C(=C(\O)c3ccccc3)C(=O)c3ccccc3S2(=O)=O)c(C)c1	-6%	3%	u	18	13µM*	-13
COc1ccc(/C=N/NC(=O)c2ccncc2)cc1Cn1nc([N+](=O)[O-])c(Br)c1C	u	-4%	2%	-69*	21%	u
Cc1ccc(-n2c(C)cc(C(=S)N3CCOCC3)c2C)cc1C	-5%	-15%	-28%	-15	14µM*	-4
COC(=O)c1ccc(NC(=S)N2CCN(Cc3ccccc3)CC2)cc1	-16%	6%	u	-4	3%	-6
CCOc1cc(/C=N/N=C(N)N)ccc1OCc1ccc(Cl)cc1	x	12%	8.9µM*	-2	u	7
O=C(N/N=C\c1ccncc1)c1ccccc1O	16%	4%	u	-3	11µM*	-8
C/C(=N\NC(=O)c1ccccc1O)C1C(=O)c2ccccc2C1=O	u	-26%	3.2µM*	0	3.5µM*	1
COc1cccc(C2CC(c3ccccc3Cl)Nc3ncnn32)c1 (configuration not stated)	x	x	x	0	x	3
CC(C)c1nc2sc3c(=S)nc[nH]c3c2c2c1CCC2	-7%	0%	u	-6	3.2µM*	-2
COc1cc(/C=N/NC(=O)/C(=C\c2ccc([N+](=O)[O-])cc2)NC(=O)c2ccccc2)cc(OC)c1O	u	-14%	-1%	-21	u	-6
COc1ccc(S(=O)(=O)N2CCCCC2)cc1NC(=O)Cc1cccs1	x	x	x	0	x	-13
CCc1nnc(NC(=O)CCN2C(=O)/C(=C/c3cc(OC)c(OC)c(OC)c3)SC2=S)s1	-3%	x	-11%	-5	28%	-1
Cc1nnn(-c2nonc2N)c1C(=O)N/N=C/c1ccccc1O	-2%	4%	2.8µM*	-11	1.3µM*	-14
O=C(CSc1cccc2cccnc12)N/N=C/c1ccc(O)cc1	14%	8%	4%	u	0%	-9
COCCSc1nnc(NC(=O)CSCc2ccccc2)s1	11%	13%	u	0	7.9µM*	13
CN(C)c1ccc(C(=O)N2CCC2(C)C(=O)O)cc1 (configuration not stated)	x	x	x	3	x	12
Cc1c(NC(=S)N/N=C/C=C/c2ccccc2)c(=O)n(-c2ccccc2)n1C	u	-6%	0.79µM*	-3	0.32µM*	-4
C/C(=N\NC(=O)c1ccoc1C)c1ccc(Cl)s1	9%	x	10µM*	-2	11µM*	0
SMILES	MBNL1 CUG block	CBFb RUNX1 block	VP16 counter	Six1-Eya2 inh	RORg inh	CtBP-E1A blk
COc1cccc(OC)c1OCCCCc1c(C)n[nH]c1C	-5%	-7%	-6%	3	24%	-7
Cc1ccc(C(=O)NC(=S)Nc2cccnc2Cl)cc1	14%	x	u	-2	5µM*	-4
O=C(NCC1CCCO1)c1cc(S(=O)(=O)Nc2ccc(Br)cc2)ccc1Cl (configuration not stated)	3%	5%	-11%	-5	43%	x
CC(CCc1ccccn1)(CCc1ccccn1)C(=O)c1ccccc1	x	x	x	5	x	6
CC(C)Oc1cccc(C(=O)NC(=S)Nc2ccccc2N2CCOCC2)c1	1%	x	5.6µM*	3	5.6µM*	11
CCCc1c(C(=O)N/N=C/c2cccs2)nnn1-c1nonc1N	0%	x	6.3µM*	-1	u	2
